Reference: the supplement of paper PMC11732987, “Enantioselective OTUD7B fragment discovery through chemoproteomics screening and high-throughput optimisation” (Communications Chemistry, 2025)

Columns and labels:
Assay in all cases: log2 ratio of Biotin-Ahx-Ub-VS probe labelling (fragment/DMSO); higher = less target engagement (more negative = stronger competition), active = hit call of the paper (q ≤ 0.05, log2 ratio ≤ -1)
Settings in all cases: compound concentration: 200 uM; treatment time: 3 h
USP42 = target: T1, USP42 (UniProt Q9H9J4)
T1 sequence (whole entry): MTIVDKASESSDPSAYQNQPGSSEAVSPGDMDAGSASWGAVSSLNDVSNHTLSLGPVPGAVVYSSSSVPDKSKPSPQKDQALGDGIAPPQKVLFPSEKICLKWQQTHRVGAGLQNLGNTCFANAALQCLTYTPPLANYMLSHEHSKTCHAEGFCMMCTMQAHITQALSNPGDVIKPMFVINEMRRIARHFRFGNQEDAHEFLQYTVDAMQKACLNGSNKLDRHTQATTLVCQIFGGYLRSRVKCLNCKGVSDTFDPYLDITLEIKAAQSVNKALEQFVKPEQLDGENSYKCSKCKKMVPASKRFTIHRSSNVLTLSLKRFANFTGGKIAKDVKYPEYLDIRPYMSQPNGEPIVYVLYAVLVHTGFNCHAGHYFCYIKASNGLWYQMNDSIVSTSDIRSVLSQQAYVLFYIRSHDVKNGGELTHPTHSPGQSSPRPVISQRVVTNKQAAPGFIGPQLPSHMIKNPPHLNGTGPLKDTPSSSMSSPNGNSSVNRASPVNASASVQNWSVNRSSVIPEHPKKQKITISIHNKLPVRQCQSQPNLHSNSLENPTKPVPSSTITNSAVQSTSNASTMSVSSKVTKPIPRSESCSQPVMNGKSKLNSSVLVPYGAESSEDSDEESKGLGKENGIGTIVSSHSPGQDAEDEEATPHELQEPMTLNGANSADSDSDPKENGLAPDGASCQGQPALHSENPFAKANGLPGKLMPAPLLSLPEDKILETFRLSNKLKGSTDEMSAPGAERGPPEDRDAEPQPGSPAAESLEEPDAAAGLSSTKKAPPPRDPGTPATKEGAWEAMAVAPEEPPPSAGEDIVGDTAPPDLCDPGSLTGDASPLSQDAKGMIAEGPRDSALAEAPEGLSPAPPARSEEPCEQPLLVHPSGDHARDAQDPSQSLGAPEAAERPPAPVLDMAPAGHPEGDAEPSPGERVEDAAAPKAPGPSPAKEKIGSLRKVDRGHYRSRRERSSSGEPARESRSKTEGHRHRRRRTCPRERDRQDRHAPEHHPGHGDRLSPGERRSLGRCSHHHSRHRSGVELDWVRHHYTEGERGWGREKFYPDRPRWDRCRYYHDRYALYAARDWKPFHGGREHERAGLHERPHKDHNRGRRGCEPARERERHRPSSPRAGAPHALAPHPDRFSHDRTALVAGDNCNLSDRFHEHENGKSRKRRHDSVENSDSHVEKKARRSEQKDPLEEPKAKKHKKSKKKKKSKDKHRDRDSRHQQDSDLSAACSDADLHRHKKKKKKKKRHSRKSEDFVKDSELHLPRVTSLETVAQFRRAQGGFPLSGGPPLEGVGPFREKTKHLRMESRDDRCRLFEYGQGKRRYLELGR
Outline: (§1)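 Labelling with Biotin-Ahx-Ub-VS (0.5 µM final, 1 h) followed a 3 h triplicate treatment of HEK293T lysate (495 µg per sample, Tris/CHAPS/IGEPAL buffer with protease inhibitors) with fragment at 200 µM or vehicle. Labelled DUBs were NeutrAvidin-enriched, digested with LysC and trypsin, and run by diaPASEF LC-MS/MS. The values, average log2 fragment/vehicle ratios by unpaired t-test, come from global-median-normalised Spectronaut label-free quantities. Proteins with ≥2 unique peptides were used.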

USP46 = USP46 (UniProt P62068)
Sequence of USP46 (P62068 whole entry): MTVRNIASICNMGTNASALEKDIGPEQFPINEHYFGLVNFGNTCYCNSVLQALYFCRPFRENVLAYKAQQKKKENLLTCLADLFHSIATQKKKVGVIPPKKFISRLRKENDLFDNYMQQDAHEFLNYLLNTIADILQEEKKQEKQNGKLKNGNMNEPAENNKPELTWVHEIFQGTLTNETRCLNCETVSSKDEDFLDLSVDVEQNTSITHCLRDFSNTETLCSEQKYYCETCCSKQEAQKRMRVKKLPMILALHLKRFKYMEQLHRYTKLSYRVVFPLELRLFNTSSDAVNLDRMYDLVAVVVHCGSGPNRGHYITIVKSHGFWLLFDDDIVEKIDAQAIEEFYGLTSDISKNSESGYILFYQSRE
Outline: as §1

USP47 = target: T2, USP47 (UniProt Q96K76)
T2 sequence (whole entry): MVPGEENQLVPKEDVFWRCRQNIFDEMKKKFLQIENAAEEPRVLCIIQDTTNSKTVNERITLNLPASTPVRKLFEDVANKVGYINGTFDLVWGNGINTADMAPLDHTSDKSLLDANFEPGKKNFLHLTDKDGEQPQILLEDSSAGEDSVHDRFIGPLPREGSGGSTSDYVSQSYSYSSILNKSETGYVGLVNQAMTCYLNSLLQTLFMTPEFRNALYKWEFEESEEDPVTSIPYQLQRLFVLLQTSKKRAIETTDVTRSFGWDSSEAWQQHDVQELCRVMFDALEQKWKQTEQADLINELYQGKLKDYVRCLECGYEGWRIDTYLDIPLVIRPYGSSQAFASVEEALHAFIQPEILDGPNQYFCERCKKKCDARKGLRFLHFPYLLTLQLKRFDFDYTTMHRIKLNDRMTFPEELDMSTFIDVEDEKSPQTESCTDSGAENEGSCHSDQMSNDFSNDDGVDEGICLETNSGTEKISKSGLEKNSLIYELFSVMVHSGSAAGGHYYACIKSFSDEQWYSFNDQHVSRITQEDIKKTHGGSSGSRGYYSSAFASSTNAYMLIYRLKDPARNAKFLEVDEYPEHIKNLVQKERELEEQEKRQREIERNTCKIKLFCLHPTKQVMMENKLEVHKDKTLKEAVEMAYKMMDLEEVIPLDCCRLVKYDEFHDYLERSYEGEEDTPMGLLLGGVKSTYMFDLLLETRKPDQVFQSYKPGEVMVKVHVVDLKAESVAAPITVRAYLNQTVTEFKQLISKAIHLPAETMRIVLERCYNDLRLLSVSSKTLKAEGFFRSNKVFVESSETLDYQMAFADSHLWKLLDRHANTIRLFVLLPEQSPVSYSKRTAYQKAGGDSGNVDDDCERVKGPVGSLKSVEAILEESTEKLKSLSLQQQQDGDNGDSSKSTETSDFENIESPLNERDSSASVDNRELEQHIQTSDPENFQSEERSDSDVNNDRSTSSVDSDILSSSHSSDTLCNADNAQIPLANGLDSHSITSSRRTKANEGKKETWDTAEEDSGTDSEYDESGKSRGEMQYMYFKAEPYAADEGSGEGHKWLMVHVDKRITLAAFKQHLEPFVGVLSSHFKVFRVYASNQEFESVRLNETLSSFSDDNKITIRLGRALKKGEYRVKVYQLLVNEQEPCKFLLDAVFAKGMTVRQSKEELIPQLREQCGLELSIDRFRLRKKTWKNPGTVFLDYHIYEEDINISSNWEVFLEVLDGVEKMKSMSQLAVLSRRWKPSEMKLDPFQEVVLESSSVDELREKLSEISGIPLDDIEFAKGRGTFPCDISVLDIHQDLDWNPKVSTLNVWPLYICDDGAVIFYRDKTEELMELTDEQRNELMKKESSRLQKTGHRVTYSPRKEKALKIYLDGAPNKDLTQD
Outline: as §1

USP48 = target: T3, USP48 (UniProt Q86UV5)
T3 sequence (whole entry): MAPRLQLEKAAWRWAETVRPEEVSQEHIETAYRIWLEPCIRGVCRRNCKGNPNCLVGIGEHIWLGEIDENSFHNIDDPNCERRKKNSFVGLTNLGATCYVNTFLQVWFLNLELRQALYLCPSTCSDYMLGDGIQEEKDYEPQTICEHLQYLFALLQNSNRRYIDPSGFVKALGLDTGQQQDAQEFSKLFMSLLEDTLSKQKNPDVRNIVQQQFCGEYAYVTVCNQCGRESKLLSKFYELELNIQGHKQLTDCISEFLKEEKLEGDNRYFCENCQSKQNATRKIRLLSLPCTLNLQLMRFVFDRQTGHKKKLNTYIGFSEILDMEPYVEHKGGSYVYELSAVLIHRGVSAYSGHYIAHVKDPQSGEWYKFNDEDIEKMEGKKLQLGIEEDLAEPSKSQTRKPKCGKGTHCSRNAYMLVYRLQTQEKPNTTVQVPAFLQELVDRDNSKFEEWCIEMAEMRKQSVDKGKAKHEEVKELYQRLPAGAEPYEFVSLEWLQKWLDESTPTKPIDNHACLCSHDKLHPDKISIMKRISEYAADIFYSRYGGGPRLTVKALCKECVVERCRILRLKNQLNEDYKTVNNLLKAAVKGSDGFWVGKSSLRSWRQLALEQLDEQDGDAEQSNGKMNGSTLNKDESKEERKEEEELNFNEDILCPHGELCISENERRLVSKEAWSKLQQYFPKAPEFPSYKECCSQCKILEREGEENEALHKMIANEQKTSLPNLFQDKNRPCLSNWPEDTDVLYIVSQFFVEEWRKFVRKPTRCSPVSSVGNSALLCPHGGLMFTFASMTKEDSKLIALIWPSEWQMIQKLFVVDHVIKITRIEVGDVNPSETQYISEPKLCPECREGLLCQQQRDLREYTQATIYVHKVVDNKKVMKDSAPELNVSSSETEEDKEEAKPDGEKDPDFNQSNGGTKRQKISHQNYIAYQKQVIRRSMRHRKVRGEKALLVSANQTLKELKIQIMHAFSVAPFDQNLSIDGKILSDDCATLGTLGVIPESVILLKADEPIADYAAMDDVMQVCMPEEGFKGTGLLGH
Outline: as §1

USP5 = target: T4, USP5 (UniProt P45974)
T4 sequence (whole entry): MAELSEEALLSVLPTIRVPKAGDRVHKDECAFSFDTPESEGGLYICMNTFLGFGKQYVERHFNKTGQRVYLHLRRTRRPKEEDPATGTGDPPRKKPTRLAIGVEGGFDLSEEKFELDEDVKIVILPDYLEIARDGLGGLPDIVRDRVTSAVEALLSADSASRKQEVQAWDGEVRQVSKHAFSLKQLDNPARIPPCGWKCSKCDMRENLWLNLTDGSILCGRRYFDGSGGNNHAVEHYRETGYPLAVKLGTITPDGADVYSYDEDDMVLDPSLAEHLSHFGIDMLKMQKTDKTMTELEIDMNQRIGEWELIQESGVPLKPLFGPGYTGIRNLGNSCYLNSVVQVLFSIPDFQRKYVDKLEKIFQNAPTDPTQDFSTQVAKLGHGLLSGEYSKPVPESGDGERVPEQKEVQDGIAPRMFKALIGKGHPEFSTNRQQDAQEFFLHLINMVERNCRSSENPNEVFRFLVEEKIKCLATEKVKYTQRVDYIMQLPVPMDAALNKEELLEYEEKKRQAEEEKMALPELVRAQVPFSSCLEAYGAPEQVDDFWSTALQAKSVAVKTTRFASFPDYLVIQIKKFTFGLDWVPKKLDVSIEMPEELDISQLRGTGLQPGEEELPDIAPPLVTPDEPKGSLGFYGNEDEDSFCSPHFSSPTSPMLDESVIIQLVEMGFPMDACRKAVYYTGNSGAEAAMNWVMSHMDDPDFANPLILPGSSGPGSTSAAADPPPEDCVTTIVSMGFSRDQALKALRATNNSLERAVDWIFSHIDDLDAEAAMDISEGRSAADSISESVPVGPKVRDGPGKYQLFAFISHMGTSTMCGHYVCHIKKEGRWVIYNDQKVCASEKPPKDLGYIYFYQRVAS
Outline: as §1

USP54 = USP54 (UniProt Q70EL1)
Sequence of USP54 (Q70EL1 whole entry): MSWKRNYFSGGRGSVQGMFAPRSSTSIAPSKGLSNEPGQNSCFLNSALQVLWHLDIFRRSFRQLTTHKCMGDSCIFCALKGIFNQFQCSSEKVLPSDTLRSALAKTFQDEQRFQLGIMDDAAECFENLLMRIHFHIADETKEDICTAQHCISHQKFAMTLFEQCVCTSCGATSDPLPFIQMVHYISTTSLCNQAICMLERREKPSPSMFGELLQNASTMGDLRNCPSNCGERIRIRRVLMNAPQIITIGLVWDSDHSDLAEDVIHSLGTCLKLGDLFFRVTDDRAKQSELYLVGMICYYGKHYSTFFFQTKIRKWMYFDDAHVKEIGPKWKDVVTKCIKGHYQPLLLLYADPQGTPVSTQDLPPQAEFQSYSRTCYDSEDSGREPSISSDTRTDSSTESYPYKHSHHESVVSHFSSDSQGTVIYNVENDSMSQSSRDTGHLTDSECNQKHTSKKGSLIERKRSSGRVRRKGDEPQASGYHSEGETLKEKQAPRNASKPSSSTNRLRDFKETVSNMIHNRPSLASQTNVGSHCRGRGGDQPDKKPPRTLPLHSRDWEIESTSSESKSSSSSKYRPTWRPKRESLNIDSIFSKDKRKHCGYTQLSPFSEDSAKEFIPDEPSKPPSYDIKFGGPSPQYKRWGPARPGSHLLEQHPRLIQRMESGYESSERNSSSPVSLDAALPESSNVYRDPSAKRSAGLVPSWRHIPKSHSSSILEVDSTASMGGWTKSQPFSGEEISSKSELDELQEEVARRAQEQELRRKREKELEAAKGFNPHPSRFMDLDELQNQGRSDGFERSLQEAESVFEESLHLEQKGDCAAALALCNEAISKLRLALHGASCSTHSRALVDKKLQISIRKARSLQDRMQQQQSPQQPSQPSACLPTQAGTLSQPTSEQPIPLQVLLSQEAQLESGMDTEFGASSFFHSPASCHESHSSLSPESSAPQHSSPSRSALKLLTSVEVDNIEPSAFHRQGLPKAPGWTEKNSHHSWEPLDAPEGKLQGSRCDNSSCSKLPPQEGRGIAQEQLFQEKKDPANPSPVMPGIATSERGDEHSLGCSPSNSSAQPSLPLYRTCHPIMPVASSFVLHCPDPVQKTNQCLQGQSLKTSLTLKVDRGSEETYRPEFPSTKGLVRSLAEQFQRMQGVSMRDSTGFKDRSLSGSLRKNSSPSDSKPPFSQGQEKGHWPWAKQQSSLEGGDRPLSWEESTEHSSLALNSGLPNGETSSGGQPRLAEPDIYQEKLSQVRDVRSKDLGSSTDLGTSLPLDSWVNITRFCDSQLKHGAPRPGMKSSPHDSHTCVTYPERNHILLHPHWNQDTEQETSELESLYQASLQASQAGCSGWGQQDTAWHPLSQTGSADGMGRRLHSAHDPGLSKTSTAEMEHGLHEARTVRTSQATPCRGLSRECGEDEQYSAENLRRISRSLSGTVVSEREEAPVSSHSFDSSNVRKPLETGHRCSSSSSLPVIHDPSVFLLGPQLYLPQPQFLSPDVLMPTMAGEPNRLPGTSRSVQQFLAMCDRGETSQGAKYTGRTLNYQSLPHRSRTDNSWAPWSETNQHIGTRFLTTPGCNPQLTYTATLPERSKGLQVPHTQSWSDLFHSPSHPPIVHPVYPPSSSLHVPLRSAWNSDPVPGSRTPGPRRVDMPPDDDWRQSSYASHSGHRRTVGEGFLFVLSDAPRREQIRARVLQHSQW
Outline: as §1

USP7 = USP7 (UniProt Q93009)
Outline: as §1

USP8 = target: T5, USP8 (UniProt P40818)
T5 sequence (whole entry): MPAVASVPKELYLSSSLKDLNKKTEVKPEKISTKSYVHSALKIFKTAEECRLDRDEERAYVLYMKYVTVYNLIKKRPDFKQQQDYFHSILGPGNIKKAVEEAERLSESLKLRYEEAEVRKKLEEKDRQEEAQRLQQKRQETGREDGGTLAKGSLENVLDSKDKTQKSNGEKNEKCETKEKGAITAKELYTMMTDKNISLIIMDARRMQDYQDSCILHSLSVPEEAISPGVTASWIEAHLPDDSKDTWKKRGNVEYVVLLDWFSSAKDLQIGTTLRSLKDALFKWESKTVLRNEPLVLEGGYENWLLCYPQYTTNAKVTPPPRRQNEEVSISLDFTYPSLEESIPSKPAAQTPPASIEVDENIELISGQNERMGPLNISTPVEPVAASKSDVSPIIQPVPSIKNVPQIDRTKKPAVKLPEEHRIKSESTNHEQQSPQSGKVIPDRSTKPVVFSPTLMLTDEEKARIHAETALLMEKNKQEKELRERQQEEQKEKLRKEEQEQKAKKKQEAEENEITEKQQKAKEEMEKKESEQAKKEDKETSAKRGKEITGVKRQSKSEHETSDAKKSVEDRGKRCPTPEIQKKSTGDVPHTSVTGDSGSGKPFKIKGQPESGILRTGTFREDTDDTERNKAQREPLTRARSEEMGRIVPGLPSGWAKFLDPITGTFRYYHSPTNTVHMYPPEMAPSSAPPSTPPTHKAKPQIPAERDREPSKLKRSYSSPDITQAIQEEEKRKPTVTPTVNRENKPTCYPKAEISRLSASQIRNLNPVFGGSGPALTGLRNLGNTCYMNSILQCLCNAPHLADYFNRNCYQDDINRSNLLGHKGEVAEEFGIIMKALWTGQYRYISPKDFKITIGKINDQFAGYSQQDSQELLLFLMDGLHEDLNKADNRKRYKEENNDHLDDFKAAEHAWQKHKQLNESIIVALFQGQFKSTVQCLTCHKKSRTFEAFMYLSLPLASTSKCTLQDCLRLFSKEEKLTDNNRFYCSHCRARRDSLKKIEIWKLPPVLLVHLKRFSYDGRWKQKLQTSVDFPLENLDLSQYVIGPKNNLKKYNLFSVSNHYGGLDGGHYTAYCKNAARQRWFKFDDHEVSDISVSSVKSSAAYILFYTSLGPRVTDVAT
Outline: as §1

USP9X = USP9X (UniProt Q93008)
Sequence of USP9X (Q93008 whole entry): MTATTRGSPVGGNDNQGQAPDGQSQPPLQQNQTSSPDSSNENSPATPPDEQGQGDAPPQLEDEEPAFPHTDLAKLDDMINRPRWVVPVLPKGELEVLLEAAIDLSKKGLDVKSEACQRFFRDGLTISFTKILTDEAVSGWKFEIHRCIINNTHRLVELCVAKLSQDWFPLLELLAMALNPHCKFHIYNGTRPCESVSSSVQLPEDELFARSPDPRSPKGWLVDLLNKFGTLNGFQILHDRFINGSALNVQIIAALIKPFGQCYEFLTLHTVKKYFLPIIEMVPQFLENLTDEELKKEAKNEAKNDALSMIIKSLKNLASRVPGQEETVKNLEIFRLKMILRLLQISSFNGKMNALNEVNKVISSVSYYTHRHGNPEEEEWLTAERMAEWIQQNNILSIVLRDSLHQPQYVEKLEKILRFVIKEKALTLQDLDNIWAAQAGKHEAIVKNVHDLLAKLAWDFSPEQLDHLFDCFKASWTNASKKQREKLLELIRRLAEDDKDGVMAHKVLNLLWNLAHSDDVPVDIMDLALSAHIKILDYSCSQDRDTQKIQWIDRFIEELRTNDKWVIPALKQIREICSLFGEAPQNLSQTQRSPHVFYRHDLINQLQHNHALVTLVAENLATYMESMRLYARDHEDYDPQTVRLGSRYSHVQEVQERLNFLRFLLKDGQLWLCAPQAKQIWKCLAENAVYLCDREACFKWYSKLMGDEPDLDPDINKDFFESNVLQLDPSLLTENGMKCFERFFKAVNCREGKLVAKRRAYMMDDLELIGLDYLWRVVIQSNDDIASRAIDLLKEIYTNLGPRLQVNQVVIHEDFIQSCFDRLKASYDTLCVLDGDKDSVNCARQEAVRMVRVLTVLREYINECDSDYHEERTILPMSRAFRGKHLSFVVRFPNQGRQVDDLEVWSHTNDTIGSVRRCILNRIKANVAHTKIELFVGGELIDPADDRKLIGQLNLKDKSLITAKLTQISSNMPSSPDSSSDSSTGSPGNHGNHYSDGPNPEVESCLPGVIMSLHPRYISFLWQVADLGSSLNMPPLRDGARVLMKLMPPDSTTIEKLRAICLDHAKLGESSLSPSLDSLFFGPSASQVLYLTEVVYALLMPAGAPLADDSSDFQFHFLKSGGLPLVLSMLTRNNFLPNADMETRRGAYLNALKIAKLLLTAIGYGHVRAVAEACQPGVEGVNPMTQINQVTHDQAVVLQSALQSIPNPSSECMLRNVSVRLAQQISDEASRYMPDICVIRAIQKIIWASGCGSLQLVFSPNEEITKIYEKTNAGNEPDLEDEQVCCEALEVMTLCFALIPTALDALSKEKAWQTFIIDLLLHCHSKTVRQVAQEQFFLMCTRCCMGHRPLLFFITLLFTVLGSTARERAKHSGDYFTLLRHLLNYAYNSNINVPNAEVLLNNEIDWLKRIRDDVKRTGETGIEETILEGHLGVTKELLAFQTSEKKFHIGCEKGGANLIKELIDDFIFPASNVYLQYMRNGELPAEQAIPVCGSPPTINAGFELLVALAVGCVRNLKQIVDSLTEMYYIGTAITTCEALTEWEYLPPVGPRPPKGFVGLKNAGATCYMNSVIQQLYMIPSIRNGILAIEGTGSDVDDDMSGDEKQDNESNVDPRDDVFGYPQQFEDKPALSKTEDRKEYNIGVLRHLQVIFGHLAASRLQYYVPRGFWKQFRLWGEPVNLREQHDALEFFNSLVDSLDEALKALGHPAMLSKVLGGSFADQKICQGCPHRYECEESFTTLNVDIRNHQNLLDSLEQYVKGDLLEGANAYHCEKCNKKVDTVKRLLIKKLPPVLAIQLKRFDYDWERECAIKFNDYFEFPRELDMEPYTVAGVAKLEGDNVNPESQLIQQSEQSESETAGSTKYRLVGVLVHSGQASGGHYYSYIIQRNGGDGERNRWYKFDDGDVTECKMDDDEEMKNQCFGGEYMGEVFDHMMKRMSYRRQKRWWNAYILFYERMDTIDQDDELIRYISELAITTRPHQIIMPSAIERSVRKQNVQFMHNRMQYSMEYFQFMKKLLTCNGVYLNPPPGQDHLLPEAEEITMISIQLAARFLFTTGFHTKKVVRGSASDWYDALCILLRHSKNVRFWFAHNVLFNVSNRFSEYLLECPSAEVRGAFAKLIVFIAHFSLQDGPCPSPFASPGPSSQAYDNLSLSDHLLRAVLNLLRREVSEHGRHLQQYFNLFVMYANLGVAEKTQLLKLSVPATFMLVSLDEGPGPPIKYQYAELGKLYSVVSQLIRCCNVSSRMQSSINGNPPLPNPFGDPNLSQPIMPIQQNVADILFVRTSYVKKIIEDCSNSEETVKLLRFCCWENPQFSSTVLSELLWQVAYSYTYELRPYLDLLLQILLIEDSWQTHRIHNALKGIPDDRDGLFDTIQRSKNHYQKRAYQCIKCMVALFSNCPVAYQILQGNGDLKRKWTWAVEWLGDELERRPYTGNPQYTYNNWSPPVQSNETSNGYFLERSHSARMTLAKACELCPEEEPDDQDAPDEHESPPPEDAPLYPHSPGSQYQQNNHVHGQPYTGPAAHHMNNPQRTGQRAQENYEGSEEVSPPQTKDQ
Outline: as §1

UniProt O00487 = target: UniProt O00487
Sequence of UniProt O00487 (O00487 whole entry): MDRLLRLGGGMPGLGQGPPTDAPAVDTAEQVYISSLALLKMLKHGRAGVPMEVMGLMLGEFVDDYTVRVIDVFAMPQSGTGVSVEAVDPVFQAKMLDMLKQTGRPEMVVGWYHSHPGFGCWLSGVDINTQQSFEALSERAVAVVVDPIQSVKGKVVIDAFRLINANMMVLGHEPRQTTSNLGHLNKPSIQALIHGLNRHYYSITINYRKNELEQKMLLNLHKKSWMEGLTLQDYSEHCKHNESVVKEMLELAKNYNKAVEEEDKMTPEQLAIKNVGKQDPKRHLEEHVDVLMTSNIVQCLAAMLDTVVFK
Outline: as §1

Measured: log2 ratio of Biotin-Ahx-Ub-VS probe labelling

O=C(CCl)NCc1cccc(F)c1
inactive: USP42 -0.105 | USP46 0.151 | USP47 -0.193 | USP48 -0.0573 | USP5 0.1 | USP54 0.396 | USP7 -0.069 | USP8 -0.0486 | USP9X 0.0745 | UniProt O00487 -0.0795
